The list is not random: actives were taken first. Their share in the collection is about 12%.
USP28 block: human USP28 deubiquitinase inhibition; inhibition, % at 25 µM; 47,000 tested, 3% active; AID 1645857; purified USP28, Ub-rhodamine cleavage fluorescence, 30 min; Q96RU2
USP30 block: inhibitors of human USP30 deubiquitinase | 47,000 tested, 5.3% active | purified USP30, Ub-rhodamine cleavage fluorescence | AID 1645860 | Q70CQ3 | inhibition, % at 25 µM
USP17 block: blocks human USP17 ubiquitin-rhodamine cleavage; purified USP17, Ub-rhodamine cleavage fluorescence, 3 h; inhibition, % at 50 µM; 47,000 tested, 6.5% active
Target sequence (A8MUK1 whole entry, looked up): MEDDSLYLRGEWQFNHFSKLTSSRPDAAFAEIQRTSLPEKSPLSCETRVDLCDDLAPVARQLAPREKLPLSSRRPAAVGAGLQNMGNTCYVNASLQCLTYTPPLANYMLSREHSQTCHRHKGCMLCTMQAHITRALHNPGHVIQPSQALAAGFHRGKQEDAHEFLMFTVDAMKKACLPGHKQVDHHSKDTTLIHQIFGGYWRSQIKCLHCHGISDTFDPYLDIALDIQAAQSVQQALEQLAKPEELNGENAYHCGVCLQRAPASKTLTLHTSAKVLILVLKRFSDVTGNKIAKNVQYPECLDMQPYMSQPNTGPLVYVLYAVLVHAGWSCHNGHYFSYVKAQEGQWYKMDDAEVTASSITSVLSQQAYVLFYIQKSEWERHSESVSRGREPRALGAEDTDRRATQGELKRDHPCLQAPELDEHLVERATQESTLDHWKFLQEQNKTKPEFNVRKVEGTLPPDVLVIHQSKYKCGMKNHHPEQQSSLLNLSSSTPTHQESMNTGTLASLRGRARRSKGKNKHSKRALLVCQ
OTUD3 block: blocks human OTUD3 ubiquitin-rhodamine cleavage. Q5T2D3. purified OTUD3, Ub-rhodamine fluorescence, 2 h. inhibition, % at 25 µM. 47,000 tested, 0.7% active
Active calls of the source: *; / = no result given. Rule as the data show it: active = inhibition above about 30%; inactive = the rest.

SMILES	USP28 block	USP30 block	USP17 block	OTUD3 block
Cn1c(=O)n(CC(=O)Nc2ccc(F)c(Cl)c2)c(=O)c2ccccc21	0	5	2	6
O=C1COc2ccc(C(=O)NCc3ccc4c(c3)OCO4)cc2N1	9	0	-6	-1
Cc1ccc(NCc2cc(=O)n3cc(C)ccc3n2)c(C)c1	-12	-113	-3	-12
Cc1cc(F)ccc1NC(=O)Cn1c(C)cc(C)c1-c1nc(C2CC2)no1	4	-7	48*	0
O=C(Nc1ccc2c(c1)OCO2)C(Cc1cc(Cl)cc2c1OCOC2)C(=O)c1ccccc1 (stereo unspecified)	-4	2	0	1
COc1ccc(CCNC(=O)Cn2c(=O)n(CCCCC(=O)NCc3ccc4c(c3)OCO4)c(=O)c3ccccc32)cc1OC	0	22	28	0
COC1=CC(=O)c2c(O)c3c(c(C)c2C1=O)C[C@@]1(O)[C@H](O[C@H]2CC[C@H](O[C@H]4C[C@@](C)(O)[C@H](OC(=O)c5c(C)ccc(C)c5O)[C@H](C)O4)[C@@H](C)O2)C(=O)C(C(C)=O)=C(O)[C@@]1(O)C3=O	63*	-79	22	53*
CCOc1ccc(CCNC(=O)CCC(=O)Nc2ccc3nc(N4CCN(C)CC4)cc(C)c3c2)cc1OCC	11	54*	28	10
CC(C)NC(=O)COc1ccccc1-c1nnc(-c2ccccc2)o1	21	50*	30	9
CCn1cc(CN2CCc3nc4cc(-c5ccoc5C)[nH]n4c(=O)c3C2)cn1	-50	-153	-70	-36
Cc1ccccc1C(=O)Nc1cccc(SC(C(=O)Nc2ccc(O)c(C(=O)O)c2)c2ccccc2)c1 (stereo unspecified)	15	38*	28	11
Cc1ccc2c(c1)OCC(=O)N2Cc1nc(-c2cccc(F)c2)no1	26	35*	13	27
COc1ccc(S(=O)(=O)N(CC(=O)NCc2ccc3c(c2)OCO3)c2ccc(F)cc2)cc1OC	20	38*	34*	17
COc1cc(C(=O)Nc2nc3ccc(S(=O)(=O)N4CCCC4)cc3s2)cc(OC)c1OC	-22	-67	40*	-9
O=C1N(Cc2cccnc2)CCN1c1ccc(F)c(Cl)c1	/	/	8	11
O=C(O)c1ccc(NCc2nc3ccccc3n2Cc2ccccc2F)cc1	13	20	28	3
COc1ccc(NC(=O)c2cc(-c3ccncc3)n(-c3ccc(F)cc3)n2)cc1OC	3	2	-10	-2
Cc1cccc(Cn2cccc(S(=O)(=O)N3CCCC3)c2=O)c1	3	1	6	6
COc1cccc(NC(=O)CSc2nnc(-c3ccc(OC)c(OC)c3)c(-c3ccc(OC)c(OC)c3)n2)c1	-15	-22	-17	-7
CN1CC[C@@H]2[C@H]1C(=O)NC[C@H](CCC(=O)N1CCN(c3ccccn3)CC1)N2C	44*	26	-70	2
O=C(CNc1ccccc1Oc1ccccc1)N1CCOCC1	19	24	19	11
CN1C[C@H]2C3(CCN(C(=O)c4cccnc4)CC3)CC[C@@]2(C(=O)N2CCCC2)C1	12	7	-4	6
COc1ccc(Cl)cc1NC(=O)CSc1nc2c(cc1C#N)C(=O)CCC2	-12	18	15	-2
COc1ccc(NC(=O)CN2C(=O)CC(c3ccccc3)S(=O)(=O)c3ccccc32)cc1 (stereo unspecified)	14	24	31*	24
Cc1ccc(-c2nc(-c3ccccc3)c(S(=O)(=O)CC(=O)Nc3ccc(C)c(C)c3)[nH]2)cc1	14	1	37*	32*
SMILES	USP28 block	USP30 block	USP17 block	OTUD3 block
COc1ccc(NC(=O)Cc2sc(Nc3cccc(OC)c3)nc2O)cc1	1	-27	1	-5
COc1ccc(S(=O)(=O)N(C)Cc2cccs2)cc1OC	68*	27	11	18
O=C(Oc1ccccc1Br)c1cc(-c2ccc3c(c2)OCCO3)on1	27	33*	21	10
COc1ccc(NC(=O)Cn2c(C)cc(=O)n3nc(-c4cccc(C)c4)nc23)cc1	3	31*	16	-29
COc1ccc(-c2ocnc2C(=O)Nc2ccccc2F)cc1OC	27	81*	76*	37*
CC(C)n1ncc2c(C(=O)NCCc3cccc(Cl)c3)cc(C3CC3)nc21	37*	-61	/	-2
Cc1cc(=O)n(CC(=O)Nc2ccccc2C)c(Nc2ccc(F)cc2)n1	4	73*	18	20
CCCNC(=O)c1oc2ccc3c(c2c1C)C(=O)CC1(CCCC1)O3	15	39*	20	5
O=C(Nc1nnc(CCc2ccccc2)s1)C(=O)c1c[nH]c2ccccc12	11	35*	23	4
Cc1cc2nc(N3CCOCC3)n(CC(=O)Nc3cccc(F)c3)c(=O)c2n1C	-1	13	38*	2
O=C(NCc1csc(-c2ccccc2)n1)c1cc(F)cc2c1OCOC2	17	15	33*	16
O=C(CCc1c[nH]c2ccccc12)Nc1ccc(Br)cc1F	42*	17	14	17
O=C(Cn1ncc2c(N3CCCCCC3)ncnc21)NCc1ccccc1	26	70*	29	16
COc1ccc(-n2c(=O)c3ccc(C(=O)NCCc4ccccc4)cc3n(CC(=O)Nc3ccc(C)cc3C)c2=O)cc1	0	9	8	-3
O=C(Cn1c(C(F)(F)F)nc2cc3c(cc21)OCCO3)NC1CCCC1	-6	3	35*	-6
CCc1cc(C(=O)Nc2ccc(C3CCc4nncn4C3)cc2)on1 (stereo unspecified)	34*	22	0	6
Nc1c(-c2nc3ccccc3[nH]2)c2nc3ccccc3nc2n1Cc1cccc(Cl)c1	36*	-14	46*	18
O=C1NCCCC1Cc1ccc(-c2cccc(C(=O)N3CCc4ccccc4C3)c2)cc1 (stereo unspecified)	20	35*	55*	0
COc1ccc(S(=O)(=O)Nc2ccc3nc(NC(C)=O)sc3c2)cc1OC	-4	-9	0	-9
O=C(NCc1ccc(F)cc1)c1nnc(Cc2ccc(Cl)cc2)o1	1	3	4	0
CN(C)c1ccc(-c2ccnc(N[C@H]3CO[C@H]4[C@@H]3OC[C@@H]4NC(=O)CCC(=O)O)n2)cc1	-67	-282	-67	-68
Cc1cc(N2CCCC2c2cncc(-n3ccnc3)n2)ncn1 (stereo unspecified)	-5	-46	-37	-2
O=C(Cn1c(CC(=O)N2CCCC2)nc2ccccc21)NCc1cccnc1	-12	0	-8	-5
O=C(c1ccc2nc[nH]c2c1)N1CC2CN(S(=O)(=O)c3ccccc3)CC(C1)O2	-11	-8	-21	-4
Cc1cccc(CC(=O)N2C[C@H]3N(C)C(=O)c4ccccc4C(=O)[C@@]3(C)C2)c1	6	8	9	10
COc1ccc(OCC(=O)N2CCc3cc(-c4noc(C)n4)ccc32)cc1	8	3	35*	5
Cc1nc2ccn(Cc3ccco3)c(=O)c2cc1C(=O)NCc1cccs1	30*	10	5	-4
CCc1cc2c(cc(C(=O)OC)n2CC(=O)Nc2ccc(C)cc2Cl)s1	1	2	53*	17
CC(C)CC(NC(=O)c1ccccn1)c1nc2ccccc2[nH]1 (stereo unspecified)	-26	-66	-26	-20
O=C(CSc1ncnc2c1oc1ccccc12)NCC1CCCO1 (stereo unspecified)	/	/	2	-1

Screening data (PubChem BioAssay)
